High-throughput results: PubChem, National Center for Advancing Translational Sciences (NCATS)
Shown are actives, neighbours in structure and some others; about 5.3% of the full set was active somewhere.
HP1b chromo inh: blocks HP1-beta chromodomain binding to methylated histone tails; Potency, µM (series often up to 114 µM), most hits filed as inhibitors; AlphaScreen HP1-beta / biotin-H3K9me3 peptide binding; hit rate 0.56% among 390,000; P83916; note: nearly all actives have a fitted effect of over 70% in size
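Compound inhibition of the preformed complex between 50 nM HP1-beta and 50 nM biotinylated H3K9me3 peptide was read by AlphaScreen. Buffer was PBS pH 7.4 with 0.01% Tween-20. Incubations ran 30 min at room temperature, with 10 ug/mL donor/acceptor beads.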
CtBP-E1A blk: inhibitors of CtBP/E1A interaction. AlphaScreen GST-E1A/His-CtBP binding, 1536-well; stronger effect = lower value. activity change, % (no concentration beside the values). hit rate 0.49% among 340,000; in the data active = activity change below about -65%; inconclusive = mostly about -30% to -63%
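AlphaScreen with 125 nM GST-E1A and 125 nM His-CtBP (5X stocks) in Tris pH 8.0, 300 mM NaCl, BSA, Tween 20, TCEP. Compounds preincubated 2 h at 37 deg C, then glutathione donor/nickel acceptor beads added for 1 h at 37 deg C in dark.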
Six1-Eya2 blk: blocks human Six1 binding to Eya2; Q15475+O00167; AlphaScreen GST-Six1/His-Eya2 binding, biochemical; stronger effect = lower value; activity change, % (concentration not given with the values); hit rate 0.56% among 360,000; in the data active = activity change below about -65%; inconclusive = mostly about -30% to -63%
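Six1/Eya2 binding was read as AlphaScreen signal after compounds were pinned into GST-Six1 plus His-tagged Eya2 (5X stock 250/500 nM) in pH 8.0 Tris/NaCl/TCEP buffer, beads added, then incubated 1 h, 37 C, dark.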
JMJD2A Tudor inh: inhibitors of human JMJD2A Tudor domain. O75164. AlphaScreen JMJD2A-Tudor / H3K4me3 peptide binding. Potency, µM (top dose mostly 114 µM), usual class: inhibitors. hit rate 4.4% among 390,000. AID 504339; note: nearly all actives have a fitted effect of over 50% in size
TDP1 block: blocks human tyrosyl-DNA phosphodiesterase 1; Potency, µM (highest dose often 130 µM), actives largely listed as inhibitors; AID 485290; recombinant TDP1, AlphaScreen DNA substrate cleavage; Q9NUW8; hit rate 0.28% among 350,000; note: nearly all actives have a fitted effect of over 40% in size
Target sequence (Q9NUW8 whole entry, looked up): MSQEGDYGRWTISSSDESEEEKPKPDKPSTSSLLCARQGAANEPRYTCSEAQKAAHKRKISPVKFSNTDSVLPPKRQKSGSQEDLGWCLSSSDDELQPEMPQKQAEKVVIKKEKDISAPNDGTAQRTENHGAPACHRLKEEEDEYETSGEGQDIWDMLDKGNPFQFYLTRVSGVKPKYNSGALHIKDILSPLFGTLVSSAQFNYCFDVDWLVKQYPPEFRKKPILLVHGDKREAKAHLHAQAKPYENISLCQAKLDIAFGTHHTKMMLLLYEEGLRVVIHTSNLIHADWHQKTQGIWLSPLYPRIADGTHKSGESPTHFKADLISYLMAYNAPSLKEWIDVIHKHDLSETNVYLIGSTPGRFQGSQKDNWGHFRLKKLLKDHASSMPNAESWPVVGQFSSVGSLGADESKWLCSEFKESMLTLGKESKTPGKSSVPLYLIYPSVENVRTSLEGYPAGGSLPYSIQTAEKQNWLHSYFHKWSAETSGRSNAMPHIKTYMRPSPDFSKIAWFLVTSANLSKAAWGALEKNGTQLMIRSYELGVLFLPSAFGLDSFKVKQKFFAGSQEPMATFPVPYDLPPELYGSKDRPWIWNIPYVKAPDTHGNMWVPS
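Steps: enzyme plus compound, 15 min RT; add biotin/phosphotyrosine-FITC oligonucleotide (15 nM final), react 5 min; add donor/acceptor beads (10 ug/ml final), 10 min; read AlphaScreen. Tdp1 at 1 nM final.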
BAZ2B inh: inhibitors of human BAZ2B bromodomain; Q9UIF8; AlphaScreen BAZ2B-H3K14Ac peptide displacement; Potency, µM (series often up to 114 µM), usual class: inhibitors; hit rate 4.4% among 360,000; note: nearly all actives have a fitted effect of over 60% in size
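BAZ2B (50 nM) with biotin-H3(5-23)K14Ac peptide (50 nM) in PBS pH 7.4, 0.01% Tween-20, preformed 30 min, then compound 30 min at room temperature; top concentration 110uM. AlphaScreen streptavidin donor/nickel chelate acceptor beads (10 ug/mL final), 20 min dark, signal read.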
A number is an active result; 0 = inactive; ? = inconclusive; - = not tested or not shown; [ ] = remark or other dose. Unless noted, calls come from the whole dose curve; as a rule, active = well fitted inhibition curve with a large enough effect; inconclusive = small, poorly fitted or top-dose-only effect; inactive = no such curve, though single readings can be large or run the other way.

SMILES	HP1b chromo inh	CtBP-E1A blk	Six1-Eya2 blk	JMJD2A Tudor inh	TDP1 block	BAZ2B inh
COc1ccc2nc(C)cc(SCC(=O)N/N=C/c3cccc4ccccc34)c2c1	0	0	0	0	0	0
CCN(Cc1ccccc1)C1CCN(Cc2ccc(SC)cc2)CC1	?	0	0	2.5µM	0	50µM
CCOC(=O)N/N=C1/C[C@@H](O)[C@@H](O)[C@@H]2[C@@H]3C(=O)N(C4CCCCC4)C(=O)[C@H]3CC[C@@H]12	-	-	-	-	0[21 µM]	-
COCCn1nnnc1C(CC(C)C)N1CCN(C(=O)c2ccco2)CC1 (stereo not drawn)	0	0	0	0[11.4 µM]	0	79.4µM
Cn1cccc1/C=N/NC(=O)c1cccs1	0	-	0	0	0	0
O=C(CNCc1ccco1)Nc1cc(S(=O)(=O)N2CCOCC2)ccc1N1CCOCC1	?	0	0	18µM	0	-
Cc1ccc(-c2ccc(CCC(=O)O)n2-c2ccc(O)cc2)cc1	0	0	0	?	0	?
O=C(CCn1c2c(c3ccccc31)CCCC2)NNC(=O)c1ccccc1C(=O)O	0	0	0	0	0	71µM
O=C(NCc1ccc(F)cc1)c1cccc2c1C(=O)c1ccc(N3CCOCC3)cc1S2(=O)=O	0	0	0	79.4µM	0	0
COc1ccccc1N1CCN(S(=O)(=O)c2c(C(=O)N3CCOCC3)c(C)n(C)c2C)CC1	0	0	0	15.8µM	0	0
Cc1c(N2C(=O)/C(=C3/C(=O)N(C)c4ccccc43)SC2=S)c(=O)n(-c2ccccc2)n1C	0	0	0	0	0	0
Cc1ccc(CN2CCC(CNc3ncnc4onc(-c5ccc(F)cc5)c34)CC2)cc1	0	-	-	0	0	0
COc1ccc(C(NC(C)=O)c2cc(Cl)c3cccnc3c2O)cc1OC (stereo not drawn)	0	?	?	56.2µM	0	28.2µM
Cc1nc(NCc2ccccc2)c2nc(-c3ccccc3)n(CCN3CCCCC3)c2n1	-	-	-	-	0	-
CCn1c(CNC(C)=O)nnc1SCC(=O)c1ccc(Br)cc1	0	0	0	56.2µM	0	0
COc1ccccc1N1CCN(/N=C/c2cc([N+](=O)[O-])ccc2Cl)CC1	0	0	?	?	0	7.9µM
c1coc(-c2nc(-c3ccco3)c(-c3ccco3)nc2-c2ccco2)c1	?	0	?	7.94µM	3.16µM	28.2µM
COc1ccc(OC)c(C2CC(=O)c3c([nH]c(C(=O)OC4CCC(C)CC4)c3C)C2)c1 (stereo not drawn)	0	-	-	0	0	0
COc1ccc(/C=N/NC(=O)c2cc3c(OC)ccc(OC)c3[nH]2)cc1O	0	?	?	0	-	0
CCOCCCNC(=S)N1CCN(CC)CC1	?	0	0	25µM	-	50µM
CC(C)(c1ccc(O)c([N+](=O)[O-])c1)c1ccc(O)c([N+](=O)[O-])c1	?	0	0	56µM	-	-
NS(=O)(=O)c1ccc(N=Nc2c(=O)[nH]n3c(=O)c4c([nH]c23)CCCC4)cc1	0	0	0	0	0	28µM
CCOc1nc(Nc2ccc(F)cc2)nc(N2CCN(c3ccc(OC)cc3)CC2)n1	0	0	0	0	0	0
COc1ccc(CN2CCN(C(=O)CC(C)C)CC2)cc1Br	0	0	0	79.4µM	-	?
Cc1cccc(-n2ncc(C(=O)Nc3ccc4c(c3)OCO4)c2C2CCN(C(=O)OC(C)(C)C)CC2)c1	0	-	-	?	0	?
SMILES	HP1b chromo inh	CtBP-E1A blk	Six1-Eya2 blk	JMJD2A Tudor inh	TDP1 block	BAZ2B inh
Cc1ccc(SCCCn2cncn2)cc1	0	0	0	45µM	0	?
COc1ccc(OC)c(CN2CCN(C(=O)c3cccc(S(=O)(=O)Nc4ccccc4OC)c3)CC2)c1	0	0	0	0	0	?
COc1ccc(/C=C/C(=O)c2ccccc2O)cc1CN1CCOCC1	0	0	0	?	0	?
Cc1ccc2nc(Cc3ccc(N)cc3)[nH]c2c1	0	0	0	0	0	56µM
NS(=O)(=O)c1ccc(N2CCCC2=O)c([N+](=O)[O-])c1	0	0	0	0	0	0
C=CCc1ccccc1OCC(O)CNC1CCCC1 (stereo not drawn)	0	-	0	0	0	0
O=C(O)c1ccccc1C=NN=C1c2ccccc2-c2ccccc21	?	0	0	?	-	-
CC(C)OC(=O)c1cc2c(ccn2-c2ccc(F)cc2)n1CC(=O)N1CCN(C(=O)c2ccco2)CC1	0	0	0	0	0	0
Nc1nn2c(-c3ccccc3)cc(=O)[nH]c2c1N=Nc1ccc(Br)cc1	?	-	0	28µM	0	0
Fc1ccccc1/C=N/n1cc(-c2ccccc2)[nH]c1=S	0	0	0	13µM	0	0
O=C(CSc1nnc2scc(-c3ccc(Cl)cc3)n12)Nc1cccc(C(F)(F)F)c1	0	-	-	0	-	0
FC(F)(F)c1cccc(-c2cc3nc(NCCCn4ccnc4)ccn3n2)c1	-	0	0	-	-	-
COC1=C/C(=C/c2c(N)n3nc(CC(=O)N4CCCC4)sc3nc2=O)C=CC1=O	0	0	0	0	0	0
CC(=O)c1ccccc1OCCCCN1CCCCC1	?	0	0	25.1µM	-	?
C#CCOCCOCCOCCNc1nc(N2CCN(C(=O)[C@H](CCCN=C(N)N)n3cc(C(N)[C@@H](C)CC)nn3)CC2)nc(N2CCN(C(=O)[C@H](CC(N)=O)n3cc([C@@H](N)CC(N)=O)nn3)CC2)n1 (stereo partly drawn)	0	0	0	22µM	0	-
C(=N\Nc1ncnc2nc[nH]c12)/c1cccs1	0	?	?	?	0	50µM
COc1ccccc1OCC(=O)Nc1ccc2c(c1)OCO2	0	0	0	?	0	50µM
CCOC(=O)c1nc(Nc2ccc(C(=O)OC(C)C)cc2)c2ccccc2n1	0	-	-	0	-	0
Nc1nc(CN2CCN(Cc3ccccc3)CC2)nc(N2CCCc3ccccc32)n1	0	0	0	0	0	?
Clc1cc(Br)ccc1OCCN1CCOCC1	?	0	0	0.794µM	0	?
Cc1cc2c(s1)c1cnn(Cc3c(F)ccc(F)c3F)c(=O)c1n2C	-	-	-	0	-	-
CCN(CC)S(=O)(=O)c1ccc(C(=O)NCc2n[nH]c(=S)n2-c2ccccc2OC)cc1	0	0	0	22µM	0	0
O=C(COC(=O)CCCOc1ccc(Cl)cc1Cl)NCc1ccccc1	0	0	0	0	0	0
CCN(CC)C(=O)Cn1c(=O)n(-c2ccc(C)c(C)c2)c(=O)c2c3c(sc21)CCCCC3	0	-	-	0	0	0
NC(=O)c1cc2c3ccccc3ccn2c1-c1ccccc1	?	-	0	32µM	0	32µM
CN(C)c1ccc2c(c1)C(=NO)c1ccccc1-2	45µM	0	-66	40µM	-	-
COc1ccc(/C=N/NC(=O)c2[nH]c3ccc(Br)cc3c2-c2ccccc2)cc1	0	0	0	0	0	0
